About 13,000 (27%) of roughly 48,000 compounds showed an effect of 50% or more. This is one part of the list.
Each compound was assayed on Wolbachia pipientis (assay: Anti-Wolbachia Cell-Based Screen). Details: 5 µM.
Assay type: functional
Set-up: scale not given: in the data most compounds retested in dose-response had high values
In the case of `COc1ccc(C)cc1S(=O)(=O)NCCC(O)c1ccccc1` (configuration not stated), the “Percent Effect” value was -7.148%.
With `CNS(=O)(=O)c1ccc(C(=O)N2CCCC2Cc2ccccc2)o1` (configuration not stated) the “Percent Effect” value was 9.44%.
With `COc1ccc(-c2noc(C(N)CCSC)n2)cc1OC` (configuration not stated) the “Percent Effect” value was 100.4%.
`N#CCc1ccc(OCC(=O)NS(=O)(=O)c2cccs2)cc1` was tested, and the “Percent Effect” value was 5.016%.
`CC(C)C1=NOC(c2nc(-c3cccc(Cl)c3)no2)C1` (configuration not stated) was tested, and the “Percent Effect” value was -9.721%.
With `CCOc1ncccc1NC(=O)N1CCCC1c1cc(C)no1` (configuration not stated) the “Percent Effect” value was 4.545%.
With `O=C(c1ncoc1C1CCCO1)N1CCC2(CCCCC2)CC1` (configuration not stated) the “Percent Effect” value was -6.426%.
In the case of `O=C(c1cc2c(s1)CCOC2)N1CCCC1Cn1cccn1` (configuration not stated), the “Percent Effect” value was 107.9%.
In the case of `O=C(C1CC=CC1)N1CCC2(CCC(=O)N2Cc2cccc(F)c2)CC1`, the “Percent Effect” value was -0.5854%.
In the case of `Cc1nc(C)c(CN2CCOC(CN(C)c3cccnn3)C2)s1` (configuration not stated), the “Percent Effect” value was -0.1768%.
In the case of `CC(NC(=O)NCCc1cnn(C)c1)c1ccc(Cl)s1` (configuration not stated), the “Percent Effect” value was 7.772%.
In the case of `CC(NCc1ccc(-c2ccc(Cl)cc2)o1)c1nnc2n1CCC2` (configuration not stated), the “Percent Effect” value was -12.12%.
With `CCS(=O)(=O)N1CCC(NCC2CNc3cc(C)nn3C2)CC1` (configuration not stated) the “Percent Effect” value was -5.639%.
`O=C(c1ccc(-n2cccn2)nc1)N1CCC(Nc2cccnn2)CC1` was tested, and the “Percent Effect” value was -1.733%.
`Cc1nc2ccc(-n3ncnc3[C@@H]3CCCN3S(C)(=O)=O)cc2s1` was tested, and the “Percent Effect” value was -0.8415%.
`CC(=O)N1CCCCC1c1ncnn1-c1ccc2nc(C)sc2c1` (configuration not stated) was tested, and the “Percent Effect” value was 1.056%.
For `O=C(c1nc2sccn2c1-c1ncc[nH]1)N1CCCCC1`, the “Percent Effect” value was 87.63%.
`CC(C)CC(=O)N1CC(=O)c2sc(Nc3ccc(C#N)cc3)nc2C1` was tested, and the “Percent Effect” value was 99.17%.
In the case of `CCCC(=O)NCC(=O)NC1CC(C)(C)Cc2oc(C)cc21` (configuration not stated), the “Percent Effect” value was -3.424%.
In the case of `CC(=O)c1cc2ncc(C(=O)NC3CCCCC3)cc2[nH]1`, the “Percent Effect” value was 114.6%.
With `CN(C)S(=O)(=O)N1CCC2(CC1)CC(OCC1CC1)CO2` (configuration not stated) the “Percent Effect” value was -4.528%.
With `CCC(=O)Nc1ccc(C(C)NC(=O)COC)cc1` (configuration not stated) the “Percent Effect” value was 92.17%.
For `O=C(COc1ccc2cccnc2c1)N1CCN[C@H]2CS(=O)(=O)C[C@H]21`, the “Percent Effect” value was 2.711%.
For `CCc1cnc2c(c1Nc1ccc(OC)cc1)c(=O)n(C)c(=O)n2C`, the “Percent Effect” value was -2.304%.
In the case of `CCc1cc(C(C)Nc2nc(-c3cccnc3)nc3c2CNC3)on1` (configuration not stated), the “Percent Effect” value was -7.07%.
With `Cc1cnc(N2CCC3(CC2)CC(N(C)Cc2ccncc2)C3)nc1.O=C(O)C(F)(F)F.O=C(O)C(F)(F)F` the “Percent Effect” value was -8.3%.
With `Cc1nc(CN2C[C@@H]3CN(C(=O)c4ccoc4C)C[C@@H]3C2)cs1` the “Percent Effect” value was 104.4%.
In the case of `CC(=O)N(C)C1CCN(C(=O)NCC(C)Cc2cccs2)CC1` (configuration not stated), the “Percent Effect” value was 8.983%.
With `Oc1ccccc1-c1cc(-c2nc(C3CC3)n[nH]2)[nH]n1` the “Percent Effect” value was -8.043%.
For `Cc1ccc(N2CC[C@@H]3[C@@H](CO[C@H]3CNC(=O)c3ccco3)C2)nn1`, the “Percent Effect” value was 1.851%.
With `Cc1nn(C)c(N2CCOCC2)c1CNCc1ccoc1C` the “Percent Effect” value was 153.8%.
For `CCN1CC2(CCN(Cc3nc(CSC)no3)CC2)CC1=O`, the “Percent Effect” value was -1.733%.
In the case of `COCc1ccccc1C(=O)N1CCn2c(nnc2C(C)C)C1`, the “Percent Effect” value was 6.004%.
For `COc1ccccc1CC(=O)N1CCC(NCc2c[nH]nc2C)CC1`, the “Percent Effect” value was 3.473%.
In the case of `O=C(CSCc1ccccn1)NCC1CC1`, the “Percent Effect” value was 22.7%.
In the case of `CCc1nc(N)nc(NCc2cnn3cccnc23)c1C`, the “Percent Effect” value was -10.8%.
For `CC(C)N[C@@H]1CC[C@@H]1NC(=O)c1ccccc1OC(F)(F)C(F)F`, the “Percent Effect” value was -9.491%.
`Cc1cc(C)c(CNC(=O)N2CCC(N3CCCCC3)CC2)c(=O)[nH]1` was tested, and the “Percent Effect” value was -48.68%.
For `CC(C)N1CCCCC1CCn1cnc2cc(C(F)(F)F)ccc2c1=O` (configuration not stated), the “Percent Effect” value was 86.9%.
For `CC(C)C(=O)N1CC[C@H]2N(C)CC[C@@]2(C(=O)Nc2cccnc2)CC1.O=C(O)C(F)(F)F.O=C(O)C(F)(F)F`, the “Percent Effect” value was 118.9%.
With `CNC(=O)NCC(CO)Cc1cccc(OC(F)(F)F)c1` (configuration not stated) the “Percent Effect” value was 137.5%.
With `COc1ccc(CC(=O)N(C)Cc2nnc3ccccn23)cc1` the “Percent Effect” value was 2.883%.
`CC(C)N1c2sc(-c3ccsc3)nc2CC1C(=O)NC1CC1` (configuration not stated) was tested, and the “Percent Effect” value was 38.95%.
For `CN1CC(C)(C)CN(C(=O)CCc2ccccc2)CC1=O`, the “Percent Effect” value was 83.23%.
In the case of `CC(C)CC(O)C1CCN(Cc2cnc(-c3cccs3)nc2)CC1` (configuration not stated), the “Percent Effect” value was 3.832%.
For `O=C(c1cnn2c1OCCC2)N1CCC(Cc2ccccc2)CC1`, the “Percent Effect” value was 143.8%.
For `O=C(c1ccno1)N1CC(c2nc(-c3ccco3)no2)C1`, the “Percent Effect” value was 0.6255%.
In the case of `CCCc1n[nH]c(C2CN(Cc3ncc[nH]3)CCO2)n1` (configuration not stated), the “Percent Effect” value was 0.7755%.
For `CCn1c(CN(C)C)nnc1C1CCN(Cc2cccc(C#N)c2)CC1`, the “Percent Effect” value was -18.18%.
For `O=C(O)[C@]12CCCN(Cc3ccncc3)[C@@H]1CCN(c1cnccn1)C2`, the “Percent Effect” value was 15.13%.
`CNC(=O)[C@H]1C[C@@H]2CN(S(=O)(=O)c3ccc(C)cc3)C[C@@H]2N1C.O=C(O)C(F)(F)F` was tested, and the “Percent Effect” value was -6.65%.
With `O=C(NCc1cccs1)C1CCCN(c2cc(-n3cncn3)ncn2)C1` (configuration not stated) the “Percent Effect” value was -5.792%.
`Cc1ccc(CC2COCCN(S(=O)(=O)c3ccccc3)C2)nc1` (configuration not stated) was tested, and the “Percent Effect” value was 86.08%.
`Cc1cc(N[C@H](CO)COCc2ccccc2)n2nc(C)cc2n1` was tested, and the “Percent Effect” value was 2.305%.
For `Cc1nc2c(c(NCC(=O)NC(C)C)n1)Cc1ccccc1OC2`, the “Percent Effect” value was 92.9%.
For `Clc1cc(CN2CCCC2Cn2cncn2)c2ncccc2c1` (configuration not stated), the “Percent Effect” value was 9.576%.
For `Cc1cc(N2CCOC(C(F)(F)F)C2)nc(-c2ccccc2O)n1` (configuration not stated), the “Percent Effect” value was 0.367%.
For `CCCn1ccnc1SCC(=O)NC(Cc1ccccc1)C(C)=O` (configuration not stated), the “Percent Effect” value was 22.6%.
`COC(=O)C1CCN(C(=O)c2cccc(NS(C)(=O)=O)c2C)CC1` was tested, and the “Percent Effect” value was 5.787%.
`CC(C)CN1CCN(C(=O)Nc2cc(C(F)(F)F)c[nH]c2=O)CC1` was tested, and the “Percent Effect” value was -8.263%.
In the case of `C[C@@H]1CN(C(=O)C2CCOCC2)C[C@]12CCN(c1cccnc1)C2=O.O=C(O)C(F)(F)F`, the “Percent Effect” value was -10.36%.
For `Cc1ncc(CNC(=O)Cc2cccs2)c(C2CCCN2C)n1` (configuration not stated), the “Percent Effect” value was 125.2%.
`Cc1ccc(-c2ccc(C(=O)NCC(N)=O)c(F)c2)cc1` was tested, and the “Percent Effect” value was -9.702%.
`CS(=O)(=O)N[C@@H]1CN(C(=O)c2cc3ccccc3s2)C[C@H]1O` was tested, and the “Percent Effect” value was 153.3%.
With `Cn1ccc2c(-c3cc(N4CCOCC4)ncn3)ccnc21` the “Percent Effect” value was 96.13%.
`Cc1noc(CN(C)Cc2cnc(N3CCOCC3)nc2)n1` was tested, and the “Percent Effect” value was -9.212%.
For `CN(CCOc1cccc(CN)c1)C1CCOCC1`, the “Percent Effect” value was 3.585%.

— ChEMBL document CHEMBL3988442, “University of Dundee, Small-Polar-MMV Screening Library” (2021)
